Source: PubChem BioAssay (Broad Institute)
Rows were chosen to be rich in hits. Some 3.4% of all compounds tested hit in one or more screens of this group.
esBAF inh: inhibitors of esBAF chromatin remodeling in mouse ES cells. Bmi1-luciferase knock-in reporter, 24 h; 100% = twice the neutral-well signal. reporter increase, % at 12.5 µM. 350,000 compounds, 2% hits; in the data active = activation above about 40%; inconclusive = no clear call, values can overlap the other calls;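 note: 0% = median of the plate's neutral control wells and 100% = double that signal; a rise in the Bmi1 reporter signal indicates esBAF inhibition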
HIV Env fusion: inhibitors of HIV Env-mediated cell fusion; inhibition, % at 12.3 µM; 360,000 compounds, 1.1% hits; HeLa-JRFL Env/CEM21 cell fusion, luciferase; AID 651610;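 active = mean replicate inhibition score of at least 50 and every replicate individually at or above 50; inconclusive = only one of the two criteria met; inactive = mean below 50 and not all replicates reaching 50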;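 note: 0% = plate neutral controls and 100% = maraviroc near 300 nM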
Wnt bcat act: Wnt/beta-catenin pathway activation | Wnt/beta-catenin reporter cell assay, activator, plate reader | activation, % at 9.35 µM | 300,000 compounds, 1.2% hits | AID 743398; in the data active = activation above about 30%, passing the limit was not always enough; inconclusive = no clear call, values can overlap the other calls;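 note: 0% = neutral control wells and 100% = positive control wells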
miR122 inh: miR-122 inhibition in Huh7 cells | 340,000 compounds, 0.3% hits | activation (reporter increase), % at 12.5 µM | Huh7 miR-122 Renilla luciferase sensor, 48 h; neutral wells = 0, positive control = 100;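 active = mean replicate activation score at least 90 and every replicate individually at or above 90; inconclusive = only one of the two criteria met; inactive = neither criterion met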;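 note: higher luciferase means less miR-122 activity so hits act as miR-122 inhibitors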
MITF TRPM1 HTS: MITF TRPM1 promoter activation in melanoma cells. 300,000 compounds, 0.75% hits. SK-MEL-5 TRPM1-promoter luciferase, 24 h; % of positive control, neutral wells = 0. AID 588334. activation, % at 12.5 µM;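 active = mean activation of at least 80% with every replicate also reaching 80%; inconclusive = mean reaches 80% but some replicate falls short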;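 note: 0% = neutral control wells and 100% = parthenolide positive control wells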
* hit, by the source's call; ? = inconclusive; . = no result shown; ! = not active in a repeat; [ ] = remark or other dose.

SMILES	esBAF inh	HIV Env fusion	Wnt bcat act	miR122 inh	MITF TRPM1 HTS
O=C(NCCSc1ccc(Br)cc1)c1ccccc1	.	8.0	-1.5	.	17.1
CO[C@H]1CN(C)C(=O)c2ccc(NC(C)=O)cc2OC[C@@H](C)N(CC2CCCCC2)C[C@@H]1C	-2.9	.	.	.	.
COCCCNc1ccn2nc(-c3cccc(Cl)c3)cc2n1	-0.9	-337.2	14.5	.	.
FC(F)(F)c1cnc(-c2cnc(-c3cccnc3)nc2)c(Cl)c1	.	-35.3	?	.	105.7*
O=C(CCCc1ccccc1)NC12CC3CC(CC(C3)C1)C2	54.2*	-44.3	0.3	-2.3	102.3*
NC(=O)C1CCCN(C(=O)c2ccc(-c3cccc(Cl)c3Cl)o2)C1 (configuration not stated)	74.5*	.	38.0*	-2.6	79.8
C[C@H](CO)N1C[C@H](C)[C@H](CN(C)Cc2ccc(C(F)(F)F)cc2)OCCCC[C@H](C)Oc2ccc(NC(=O)Cc3ccccc3)cc2C1=O	-31.6	71.6*[16.7 µM]	.	-12.3[16.7 µM]	.
Cc1ccc(S(=O)(=O)Nc2cccc3c2O[C@@H](CN(C)C(=O)Nc2ccc4c(c2)OCO4)[C@H](C)CN([C@@H](C)CO)C3=O)cc1	59.9*!	1.2	0.7	2.2[16.7 µM]	-1.2
CNS(=O)(=O)c1cc(NC(=O)c2cccc3cccnc23)ccc1C	24.8	-10.7	9.7	.	14.9
COc1cccc(-c2ccc3c(c2)[C@H]2[C@H](CCN2S(=O)(=O)c2ccccc2OC)[C@@H](CO)N3C)c1	-2.5	.	.	2.9[16.7 µM]	.
Cc1ccc(C(=O)Nc2cccc(C(=O)N3CCOCC3)c2)cc1	21.0	-67.0	41.3*	-2.5	8.5
Clc1ccccc1CSc1ncn(-c2ccccc2)n1	66.8*	-67.5	.	-3.2	57.5
COc1cccc(NC(=O)c2ccc(C(=O)c3ccccc3)o2)c1	38.0	-18.7	36.8*	3.2	?
COc1ccc(S(=O)(=O)Nc2ccc3c(c2)CC(=O)N([C@@H](C)CO)C[C@@H](C)[C@H](CN(C)S(=O)(=O)c2ccc(Cl)cc2)O3)cc1	-1.9	-16.1[16.7 µM]	.	-9.8[16.7 µM]	.
O=C(Nc1ccc2nc(-c3ccc(Br)o3)[nH]c2c1)c1ccco1	64.5*	.	.	3.8	37.6
O=C(NCCc1ccccc1)c1cnc2ccccc2n1	-3.5	-41.4	44.5*	6.4	84.7*
C[C@@H]1CCCCO[C@H](CN(C)C(=O)Cc2ccccc2)[C@@H](C)CN([C@@H](C)CO)C(=O)c2cc(NC(=O)NC3CCCCC3)ccc2O1	-5.4	-31.9[16.7 µM]	.	6.9[16.7 µM]	.
CN(C)S(=O)(=O)c1ccc(NS(=O)(=O)/C=C/c2ccccc2)cc1	1.0	-23.6	.	165.1*	.
CO[C@@H]1CN(C)C(=O)c2cc(NS(=O)(=O)CC(F)(F)F)ccc2OC[C@@H](C)N(Cc2nccs2)C[C@@H]1C	4.2	-11.3[16.7 µM]	.	.	.
COc1ccc(NC(=O)N(C)C[C@H]2Oc3ccc(NS(C)(=O)=O)cc3CC(=O)N([C@H](C)CO)C[C@H]2C)cc1	5.8	0.2[16.7 µM]	.	9.5[16.7 µM]	.
COC(=O)N/N=C/c1ccc(OC(=O)/C=C/c2ccco2)cc1	.	-78.3	53.4*	-0.3	.
O=c1sc2ccccc2n1CCCOc1ccccc1	80.6*	-196.1	70.8*	-8.5	51.8
Cc1ccc(C(=O)CSc2nc(C)cc(SCc3nnc(-c4ccccc4)o3)n2)cc1	.	61.7*	0.0	0.7	6.2
CCOC(=O)c1c(C)[nH]c(N=Nc2cccc(OC)c2)c1C	65.9*	-158.1	45.0*	-10.4	130.0*
C[C@@H]1CCCCO[C@@H](CN(C)S(=O)(=O)c2ccc(F)cc2)[C@H](C)CN([C@@H](C)CO)C(=O)c2cc(NC(=O)CCCN(C)C)ccc2O1	4.2	8.5[16.7 µM]	.	1.4[16.7 µM]	.
SMILES	esBAF inh	HIV Env fusion	Wnt bcat act	miR122 inh	MITF TRPM1 HTS
CCN(CC)c1ccc(NC(=O)c2ccccn2)cc1S(=O)(=O)Nc1ccccc1OC	1.5	17.7	-2.5	124.5*	-0.3
c1ccc2[nH]c(-c3ccnc4ccccc34)nc2c1	27.0	-165.4	38.0*	2.3	17.8
CN1CCN(c2nc(-c3cc4ccccc4o3)cs2)CC1	.	-32.4	.	.	30.4
CCC(=O)Nc1ccc2c(c1)C(=O)N(C)[C@@H]1CC[C@H](CC(=O)NCCc3ccccc3)O[C@@H]1CO2	0.5	-4.0[16.7 µM]	.	1.0[16.7 µM]	.
CC(C)NC(=O)N(C)C[C@H]1Oc2cc(C#CC(C)(C)O)ccc2S(=O)(=O)N([C@H](C)CO)C[C@H]1C	-2.5	6.2[16.7 µM]	.	11.4[16.7 µM]	.
O=C(c1ccc(-c2cccc(Cl)c2Cl)o1)N1CCOCC1	39.3	-105.7	34.4*	-4.0	86.5*
CC(C)=CCC/C(C)=C/CN1C(=O)N(c2ccc(F)cc2)[C@H]2C[C@@H](c3ccccc3)[C@@H](C)[C@@H](C(=O)N3CCOCC3)C[C@H]21	.	75.7*	-24.2	.	.
O=C1c2ccccc2NC(c2cccc(Cl)c2)N1N=C1CCCCCC1 (configuration not stated)	55.4*	-39.6	?	-2.0	91.7*
Cc1ccc(-c2cc(C(=O)N/N=C/c3c(C)nn(C)c3C)c3ccccc3n2)cc1C	47.9*	.	.	-5.0	37.2
C[C@H]1CN([C@@H](C)CO)C(=O)c2cc(NS(C)(=O)=O)ccc2O[C@H]1CN(C)C(=O)Nc1ccc2c(c1)OCO2	1.3	.	.	5.9[16.7 µM]	.
COc1ccc(CN(C)C[C@H]2OCCCC[C@@H](C)Oc3ccc(NC(=O)NC4CCCCC4)cc3C(=O)N([C@H](C)CO)C[C@H]2C)cc1	-2.8	20.4[16.7 µM]	.	5.8[16.7 µM]	.
CC(C)NC(=O)NCC[C@H]1CC[C@@H](NC(=O)Nc2ccccc2)[C@H](CO)O1	-0.8	8.0[16.7 µM]	.	-7.7[16.7 µM]	.
O=S(=O)(/C=C/c1ccccc1)Nc1ccc(F)cc1	.	7.7	-0.5	.	14.0
C[C@@H](NC(=O)C[C@H]1CC[C@H](NC(=O)C2CCC2)[C@@H](CO)O1)c1ccccc1	-7.1	-4.5[16.7 µM]	.	.	.
CC(=O)c1ccc(NC(=O)/C(Cl)=C/c2ccccc2)cc1	.	-41.0	16.6	.	138.2*
Cc1ccc(S(=O)(=O)/N=C(/Nc2ccc(O)c(C(=O)O)c2)c2ccccc2)cc1	0.4	7.2	56.6*	.	-1.9
Cc1noc(C)c1S(=O)(=O)N(C)C[C@H]1OCCCC[C@H](C)Oc2ccc(NS(=O)(=O)c3cccs3)cc2C(=O)N([C@@H](C)CO)C[C@@H]1C	4.3	-10.3[16.7 µM]	.	1.2[16.7 µM]	.
C[C@@H]1CN([C@H](C)CO)C(=O)c2cccc(NS(=O)(=O)c3ccccc3)c2O[C@H]1CN(C)Cc1ccc(Oc2ccccc2)cc1	-2.1	-19.8[16.7 µM]	.	-1.4[16.7 µM]	.
O=C1C=C(c2ccc3[nH]ccc3c2)CCC1	88.0*	-102.6	46.4*	.	?
COc1ccc(C(C)=O)cc1CC1(C)C(=O)Nc2ccc(-c3ccccc3OC)cc21 (configuration not stated)	4.2	70.3*	-0.4	-6.0	.
O=C(Nc1nnc(CCc2ccccc2)s1)c1ccco1	23.0	-37.3	11.7	0.2	21.9
Cc1ccc(-c2nnc(Cc3ccc([N+](=O)[O-])cc3)o2)cc1	-4.7	-59.9	?	3.2	93.7*
CSc1cccc(NC(=O)c2cccc3cccnc23)c1	48.1*	-268.6	11.9	5.7	44.1
C[C@H](CO)N1C[C@H](C)[C@@H](CN(C)Cc2ccc(C(F)(F)F)cc2)Oc2c(NC(=O)C3CCCCC3)cccc2C1=O	-9.1	.	.	121.7*[16.7 µM]	.
O=C(C[C@@H]1CC[C@H]2[C@@H](COC[C@@H](O)CN2CC2CCOCC2)O1)NCC1CCCCC1	-2.6	.	.	10.6[16.7 µM]	.
SMILES	esBAF inh	HIV Env fusion	Wnt bcat act	miR122 inh	MITF TRPM1 HTS
C[C@H](NC(=O)C[C@@H]1CC[C@@H]2[C@H](COC[C@H](O)CN2C(=O)Nc2ccccc2)O1)c1ccccc1	8.7	.	.	1.7[16.7 µM]	.
Cc1ccc(Cn2c(/C=C/c3ccco3)nc3ccccc32)cc1	.	3.3	.	.	32.1
Cc1ccc(OCCn2cnc3ccccc3c2=O)c([N+](=O)[O-])c1	91.6*	.	40.9*	-11.5	61.2
O=C(c1cnsn1)N1CCC(CO)(Cc2cccc(F)c2)CC1	69.8*	-35.9	49.9*	1.0	113.5*
COc1cccc(C(=O)Nc2nc(C)cs2)c1	0.2	-134.9	44.3*	0.8	38.2
Cc1nc(SCc2nc3ccccc3[nH]2)c2oc3cc([N+](=O)[O-])ccc3c2n1	49.0*	-6.6	-0.5	7.1	-23.0
CCOc1ccc(NC(=S)NCCCN2CCN(C3CCCCC3)CC2)cc1	-5.6	.	-2.7	-2.7	-7.1
